The panel holds about 83,000 compounds, 20% with a hit somewhere; the sample as a whole holds those more often.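 How to read the values: 0–100, growth inhibition (40 = 60% inhibited); 0, no net growth; -100 to 0, cell death (-40 = 40% of starting cells died; -100 = all dead).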 Calls of active or inactive are those of the source. How the source made its calls: active means growth percent below 10; inactive means the rest.
Experiments:
Assay in all cases: NCI-60 one-dose screen, 48 h (100 = growth as untreated, 0 = no growth, -100 = all killed)
Details in all cases: 10 µM unless noted
BT-549 breast = tested on: BT-549 breast
MDA-MB-435 melanoma = tested on: MDA-MB-435 melanoma
SW-620 colon = tested on: SW-620 colon
MCF7 breast = tested on: MCF7 breast
HCT-116 colon = tested on: HCT-116 colon
HCC-2998 colon = tested on: HCC-2998 colon
KM12 colon = tested on: KM12 colon

Measured: growth

COc1cc(N=Cc2sc(Nc3nccs3)nc2O)cc(OC)c1OC
inactive: BT-549 breast 93.6% | MDA-MB-435 melanoma 87.9% | SW-620 colon 97.3% | MCF7 breast 71.5% | HCT-116 colon 94.2% | HCC-2998 colon 111% | KM12 colon 89.9%

O=C(CSc1nc2sc3c(c2c(=O)n1-c1ccc(Cl)cc1)CCCC3)N/N=C/c1ccc(F)cc1
inactive: BT-549 breast 116% | MDA-MB-435 melanoma 86.9% | SW-620 colon 61.9% | MCF7 breast 74.7% | HCT-116 colon 99.7% | HCC-2998 colon 112% | KM12 colon 90.1%

COc1ccccc1C(=O)CSc1nc(Nc2ccc(S(N)(=O)=O)cc2)c2ccccc2n1
inactive: BT-549 breast 111% | MDA-MB-435 melanoma 90.4% | SW-620 colon 98.1% | MCF7 breast 44.6% | HCT-116 colon 77% | HCC-2998 colon 103% | KM12 colon 78.4%

CN(C)CCCNc1c2ccc(Cl)cc2nc2c1oc1ccc(Cl)cc12
active: MDA-MB-435 melanoma -74.3% | SW-620 colon -79% | MCF7 breast -76.4% | HCT-116 colon -93.7% | HCC-2998 colon -85.1% | KM12 colon -56.3%
inactive: BT-549 breast 79.9%

C#Cc1nc(C2=C(C)C(=O)/C(=N/OC(C)=O)C2)cs1
inactive: BT-549 breast 95% | MDA-MB-435 melanoma 94.8% | SW-620 colon 110% | MCF7 breast 68.4% | HCT-116 colon 78.4% | HCC-2998 colon 117% | KM12 colon 46.8%

C/C(=N\NC(N)=O)c1c(O)sc(=O)[nH]c1=O
inactive: BT-549 breast 95.3% | MDA-MB-435 melanoma 104% | SW-620 colon 97.5% | MCF7 breast 93.4% | HCT-116 colon 91% | KM12 colon 100%

O=C(CSc1nnc(-c2ccc3nc(-c4ccc(Cl)cc4)[nH]c3c2)o1)Nc1ccc(C(=O)/C=C/c2ccc(Cl)cc2)cc1
inactive: BT-549 breast 99.6% | MDA-MB-435 melanoma 99.9% | SW-620 colon 103% | MCF7 breast 55.2% | HCT-116 colon 77.8% | HCC-2998 colon 116% | KM12 colon 99.3%

CN1C(=O)N(c2ccccc2)C2N=C(N/N=C/c3ccccc3)SC21 (stereo not given)
active: MDA-MB-435 melanoma -24.9%
inactive: BT-549 breast 52.4% | SW-620 colon 15.2% | MCF7 breast 24% | HCT-116 colon 22.5% | HCC-2998 colon 51.5% | KM12 colon 22%

Nc1nc(N)c2c(n1)NC(c1ccc(F)cc1)CC(c1ccc(Nc3nc(NCCO)nc(Nc4ccc(Cl)cc4)n3)cc1)=N2 (stereo not given)
inactive: BT-549 breast 42.7%
active: MDA-MB-435 melanoma -71.4% | SW-620 colon -52.8% | MCF7 breast -66.5% | HCT-116 colon -67.4% | HCC-2998 colon -80.4% | KM12 colon -16.9%

Cc1ccc2ccc3ccc(C)nc3c2n1.Cc1ccc2ccc3ccc(C)nc3c2n1.Oc1c(Cl)cc(Cl)c2ccc(CN3CCCCC3)nc12.[Ru]
active: BT-549 breast -95.8% | MDA-MB-435 melanoma -90.5% | SW-620 colon -40% | MCF7 breast -75.1% | HCT-116 colon -92% | HCC-2998 colon -90.1% | KM12 colon -73.9%

COc1ccc(Cc2nn(CC(=O)N/N=C/c3ccc(Cl)cc3)c(=O)c3c(C)noc23)cc1
inactive: BT-549 breast 93.9% | MDA-MB-435 melanoma 94.5% | SW-620 colon 69% | MCF7 breast 83.5% | HCT-116 colon 36.4% | KM12 colon 85.9%

COc1ccc(NC(=O)c2sc3nc(-c4cnccn4)cc(-c4cccs4)c3c2N)cc1
inactive: BT-549 breast 42.4% | MDA-MB-435 melanoma 71.5% | SW-620 colon 65.2% | MCF7 breast 57.4% | HCT-116 colon 61.9% | HCC-2998 colon 67.5% | KM12 colon 61%

N#Cc1ccc(C(=O)CSc2nc(Nc3ccc(S(N)(=O)=O)cc3)c3ccccc3n2)cc1
inactive: BT-549 breast 111% | MDA-MB-435 melanoma 108% | SW-620 colon 103% | MCF7 breast 98.6% | HCT-116 colon 100% | HCC-2998 colon 119% | KM12 colon 107%

CN(C)CCCNc1c2ccc(Cl)cc2nc2c1oc1ccccc12
active: MDA-MB-435 melanoma -40.6% | SW-620 colon -1.01% | MCF7 breast -21.7% | HCT-116 colon -19.8% | HCC-2998 colon -70.8% | KM12 colon 1.73%
inactive: BT-549 breast 53.4%

CCOC(=O)c1c(Nc2ccccc2)nn2c(N)c(C#N)c(-c3ccc(Cl)cc3)nc12
inactive: BT-549 breast 96.7% | MDA-MB-435 melanoma 70.3% | SW-620 colon 65.8% | MCF7 breast 65.2% | HCT-116 colon 59.9% | HCC-2998 colon 83.5% | KM12 colon 64.1%

Cc1cc(C(=O)Nc2sc3c(c2C(N)=O)CCC(=O)C3)ccc1OCCN1CCCCC1
inactive: BT-549 breast 129% | MDA-MB-435 melanoma 103% | SW-620 colon 86.5% | MCF7 breast 95.3% | HCT-116 colon 84.1% | KM12 colon 88.7%

CN1C(=S)N(C)C2C1NN=C1SC(c3ccccc3)=CC(=O)N12 (stereo not given)
inactive: BT-549 breast 98.1% | MDA-MB-435 melanoma 74.2% | SW-620 colon 105% | MCF7 breast 96.1% | HCT-116 colon 98.8% | HCC-2998 colon 106% | KM12 colon 98.3%

N#Cc1nc(-c2ccccc2)oc1S(=O)(=O)N1CCCCC1
active: SW-620 colon -12.8%
inactive: BT-549 breast 85.7% | MDA-MB-435 melanoma 68% | MCF7 breast 29.2% | HCT-116 colon 21.2% | HCC-2998 colon 105% | KM12 colon 101%

COc1cc(/C=C/C(=O)c2cc(OC)c(OC)c(OC)c2)ccc1OCc1ccc(F)cc1
inactive: MDA-MB-435 melanoma 52.9% | SW-620 colon 16.9% | MCF7 breast 10.8% | HCC-2998 colon 40.2% | KM12 colon 19%
active: BT-549 breast 8.09% | HCT-116 colon 5.57%

COC(=O)C(C)NS(=O)(=O)/N=C1\NC(=O)NC1=C(Cl)Cl (stereo not given)
inactive: BT-549 breast 109% | MDA-MB-435 melanoma 105% | SW-620 colon 124% | MCF7 breast 98% | HCT-116 colon 102% | KM12 colon 105%

Cc1ccc(/C=C/c2nn3c(-c4ccco4)nnc3s2)cc1C
inactive: BT-549 breast 107% | MDA-MB-435 melanoma 99.4% | SW-620 colon 98.5% | MCF7 breast 82.1% | HCT-116 colon 109% | HCC-2998 colon 108% | KM12 colon 110%

CCOC(=O)c1c(Nc2ccccc2)nn2c(N)c(C#N)c(-c3ccc(F)cc3)nc12
inactive: BT-549 breast 98.7% | MDA-MB-435 melanoma 81.2% | SW-620 colon 86.5% | MCF7 breast 67.6% | HCT-116 colon 87.4% | HCC-2998 colon 110% | KM12 colon 87.3%

CN(C)c1ccc(-c2c(NC(C)(C)C)nc3c(OCCc4ccccc4)cccn23)cc1
inactive: BT-549 breast 42.3% | MDA-MB-435 melanoma 24% | SW-620 colon 12.4% | HCC-2998 colon 13%
active: MCF7 breast 1.49% | HCT-116 colon 8.37% | KM12 colon 6.85%

C=CCn1c(SCC(=O)c2ccccc2)nnc1-c1c[nH]c2ccccc12
inactive: BT-549 breast 109% | MDA-MB-435 melanoma 105% | SW-620 colon 96.1% | MCF7 breast 97.2% | HCT-116 colon 97.5% | HCC-2998 colon 111% | KM12 colon 112%

O=C(c1ccc(O)cc1)C1[C@H](c2ccc(Cl)cc2)[C@@H](c2ccccc2)NC12C(=O)Nc1ccc(Cl)cc12 (stereo not given in full)
active: MCF7 breast 9.87%
inactive: BT-549 breast 77.3% | MDA-MB-435 melanoma 39.6% | SW-620 colon 40.5% | HCT-116 colon 14.5% | HCC-2998 colon 18% | KM12 colon 24.4%

COC(=O)C1CCCN(S(=O)(=O)/N=C2\NC(=O)NC2=C(Cl)Cl)C1 (stereo not given)
active: KM12 colon 4.95%
inactive: BT-549 breast 118% | MDA-MB-435 melanoma 111% | SW-620 colon 85.8% | MCF7 breast 20.4% | HCT-116 colon 97.8% | HCC-2998 colon 111%

O=C1NC(=C(Cl)Cl)/C(=N/S(=O)(=O)N2CCCCC2CC2(C(F)(F)F)N=N2)N1 (stereo not given)
active: SW-620 colon -82.2% | MCF7 breast 9.63% | HCT-116 colon -28.8% | HCC-2998 colon 5.46% | KM12 colon 9.36%
inactive: BT-549 breast 68% | MDA-MB-435 melanoma 41.6%

Cc1ccc(C(=O)Nc2cccc(C(F)(F)F)c2)cc1Nc1nc(-c2cnccn2)nc2c1cnn2C
inactive: BT-549 breast 143% | MDA-MB-435 melanoma 35.9% | SW-620 colon 58.4% | MCF7 breast 73.2% | HCT-116 colon 35.6% | HCC-2998 colon 47.9% | KM12 colon 56.6%

Nc1c(C(=O)Nc2ccc(C(F)(F)F)cc2)sc2nc(-c3cnccn3)cc(-c3cccs3)c12
inactive: BT-549 breast 22.5% | MDA-MB-435 melanoma 95.4% | SW-620 colon 103% | MCF7 breast 75.8% | HCC-2998 colon 108% | KM12 colon 95.6%
active: HCT-116 colon -62.1%

CCCC(=O)NC(c1ccc2c(c1)OC(F)(F)O2)c1cc(C)c2cccnc2c1O (stereo not given)
inactive: BT-549 breast 37.9% | MDA-MB-435 melanoma 22.9% | SW-620 colon 30.3% | MCF7 breast 24.1% | HCT-116 colon 26.2% | HCC-2998 colon 53.3% | KM12 colon 21.4%

c1ccc2c(NCCCN3CCOCC3)c3oc4ccccc4c3nc2c1
active: BT-549 breast 3.61% | MDA-MB-435 melanoma -11.9% | SW-620 colon -0.873% | MCF7 breast 0.0447% | HCT-116 colon -20.1% | HCC-2998 colon -28% | KM12 colon 2.04%

CS(=O)(=O)c1ccc(-n2cc(/C=C/C(=O)c3ccc(NC(=O)CO[N+](=O)[O-])cc3)c(-c3ccc(Cl)cc3)n2)cc1
inactive: BT-549 breast 103% | MDA-MB-435 melanoma 104% | SW-620 colon 114% | MCF7 breast 84.4% | HCT-116 colon 103% | HCC-2998 colon 93.4% | KM12 colon 107%

— PubChem BioAssay (NCI)
